# Measured values from PubChem BioAssay (NCI).
# About 83,000 compounds went through this panel and 20% of them were active in at least one assay; those are over-represented in the sample as a whole.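 Single-concentration screen, 48 h exposure, 96-well plates. Endpoint: percent growth. Below 10 = active.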 Unmarked numbers belong to inactive results. Calls of active or inactive are those of the source.
# Tests used:
# Assay in all cases: NCI-60 one-dose screen, 48 h (100 = growth as untreated, 0 = no growth, -100 = all killed)
# Details in all cases: 10 µM unless noted
# SK-MEL-2 melanoma = system: SK-MEL-2 melanoma
# EKVX NSCLC = system: EKVX NSCLC
# SN12C renal = system: SN12C renal
# UO-31 renal = system: UO-31 renal
# TK-10 renal = system: TK-10 renal
# ACHN renal = system: ACHN renal
# CAKI-1 renal = system: CAKI-1 renal
# A498 renal = system: A498 renal
# CCRF-CEM leukemia = system: CCRF-CEM leukemia
# MOLT-4 leukemia = system: MOLT-4 leukemia
Compound,growth (SK-MEL-2 melanoma) [%],growth (EKVX NSCLC) [%],growth (SN12C renal) [%],growth (UO-31 renal),growth (TK-10 renal) [%],growth (ACHN renal) [%],growth (CAKI-1 renal) [%],growth (A498 renal),growth (CCRF-CEM leukemia),growth (MOLT-4 leukemia)
COc1cccc(OC)c1C(=O)N[C@@H]1C(=O)N2[C@@H]1SC(C)(C)[C@@H]2C(=O)O,101,104,97.7,84.9%,106,98.4,94.2,121%,99.8%,94.6%
Cc1cc(O)c(C2=NN(c3ccc(S(N)(=O)=O)cc3)C(/C=C/c3ccccc3)C2)cc1Cl (stereo not given),34.1,68.8,66.4,78.2%,68.3,33.1,48.7,39.9%,66.2%,73.3%
COc1nc2ccccc2cc1-c1nc2c(cnn2-c2ccccc2)c(=O)[nH]1,12.9,58.5,65.8,40.2%,72,57.6,42.1,18.9%,21.1%,40.4%
CCCCn1c(=O)c(-c2cc(-c3ccc(Cl)cc3)nc(-c3ccc(Cl)cc3)c2)cc2ccc(Cl)cc21,123,105,98.8,86.8%,115,104,91.6,102%,100%,100%
CC(=O)N1CCN(c2ccc(OCC3CO[C@](Cn4ccnc4)(c4ccc(Cl)cc4Cl)O3)cc2)CC1 (stereo not given in full),86.8,87.9,84.2,53.7%,101,92.5,79.6,86.4%,75.2%,77.4%
NC1=C(c2nn[nH]n2)C(c2ccccc2Cl)c2ccc3ccccc3c2O1 (stereo not given),89.7,90.7,84,60%,74.9,77.5,36.9,48%,77.5%,70.9%
COc1ccc(C2=Nn3c(nnc3-c3cc(Cl)cc(Cl)c3Cl)SC2)cc1,22.4,41.3,39.3,5.61% (active),57.5,33.5,47.6,-11.3% (active),0.0891% (active),8.31% (active)
CC(=O)CC(c1ccccc1)c1c(C)[nH]c2ccccc12 (stereo not given),105,85.9,94,72.6%,117,92.8,77.8,88.1%,101%,95%
COc1ccc(CN2c3ccccc3Sc3ccccc32)c(F)c1,30.4,51,47.1,43%,51.1,43.4,21.5,-11.6% (active),7.16% (active),22.6%
COc1ccc(-c2nc(NCCO)[nH]c(=O)c2C#N)cc1,98.6,110,95.9,90.5%,99.7,96.5,101,113%,102%,98.8%
C/C=C(\C)C(=O)N[C@H]1[C@@H](OC(C)=O)C[C@]2(C)C3CC[C@@]4(C)C(CC[C@@H]4C(C)N(C)C)C3CCC2[C@H]1O (stereo not given in full),97.2,62.7,75.3,10.5%,65.5,67.9,65.6,85.8%,39.7%,65.6%
COc1cc(C2CC(c3ccc(N(C)C)cc3)=NN2C(C)=O)cc(OC)c1OC (stereo not given),37.1,44.3,37.7,45.7%,63.4,44.9,27,-1.88% (active),11.8%,11.6%
COc1ccc(-c2nc(NN)c3c(C)nn(-c4ccc(F)cc4)c3n2)cc1,24.1,59.4,44.5,51.2%,77.3,40.2,36.9,20.8%,23.4%,37.5%
